Structures are written as SMILES. Records with an inconclusive call do not appear. Where a call stands in place of a potency, no number is given. Calls of active or inactive are those of the source. The call rests on the fitted dose curve; in most records, active means well fitted cell-killing curve with a large enough effect; inconclusive means small, poorly fitted or top-dose-only effect; inactive means flat fitted curve, though single readings scatter.

The nature of this test: Cellular viability qHTS for adrenocortical cancer (ACC) cell line NCI-H295R (AID 1963990). Further: nearly all actives have a fitted effect of over 60% in size. As to conditions: CellTiter-Glo ATP luminescence, 48 h; series mostly up to 46.1 µM. The text has this: PI: Naris Nilubol, MD Surgical Oncology Program, National Cancer Institute (NCI) National Institute of Health (NIH), Bethesda, Maryland Adrenocortical cancer (ACC) is a rare malignancy with poor survival outcomes and few treatment options. Currently, mitotane is the only FDA-approved therapy for ACC. Although adjuvant radiation therapy is rarely utilized, it has the potential to improve survival in select cases. Through a quantitative high-throughput drug screen (qHTS), we identified auranofin (AF), a thioredoxin reductase (TXNRD) inhibitor, as a promising candidate drug. This study aims to evaluate whether AF can enhance the efficacy of radiation therapy in the treatment of ACC. Two human ACC cell lines, SW-13 and NCI-H295R, were screened using the National Center for Advancing Translational Sciences (NCATS) Pharmaceutical Collection (NPC) and the Mechanism Interrogation PlatE (MIPE) library (~4,991 compounds). CellTiter-Glo (Cat # G7570, Promega, Madison, WI) was utilized to measure cell viability. Described herein are the results of the corresponding viability assay.
PROTOCOL TABLE (as described by Inglese J, Shamu CE and Guy RK. 2007) SEQUENCE No. (e.g., 1, 2, 3, etc.); […] (e.g., Cells, Incubation, Reagent, etc.); VALUE; DESCRIPTION. 1; Cells; 5 uL; white, solid-bottom, 1536-well tissue-culture treated plates. 2; Time; overnight culture at 37C with 5% CO2. 3; Compounds and control; 23 nL; Kalypsis pin tool (Wako USA) equipped with a 1536-well pin head to transfer to the assay plates. 4; Time; 48 hours; 37C with 5% CO2. 5; Reagent; 4 uL; CellTiter-Glo luminescent substrate mix. 6; Time; 20 min at room temperature. 7; Detection; Luminescence; ViewLux plate reader NOTES (numbers refer to Sequence numbers above) 1. NCI-H295R cells were harvested from a T175 flask and resuspended in ITS-supplemented DMEM serum-free medium at a concentration of 300 000 cells/mL. Then 5 uL of resuspended cells were dispensed into each well of white, solid-bottom, 1536-well tissue-culture-treated plates using a multidrop combi dispenser. The plates were covered with stainless steel gasket lids. 2-3. The plates were cultured overnight at 37C with 5% CO2. Twenty-three nL of compounds (eight selected concentrations from the NPC / MIPE) or positive control (10 mM stock of bortezomib) in DMSO was transferred to each well of the assay plate using a pin tool (Kalypsys, San Diego, CA, USA). The final concentration of the compounds in the 5 uL assay volume ranged from 0.5 nM to 46 uM. 4-6. After 48 hours of incubation at 37C and 5% CO2, 4 uL of CellTilter-Glo luminescent substrate mix (Promega, Madison, WI, USA) was added to each well. Then the plates were incubated for 20 minutes at room temperature. 7. After incubation, luminescence was measured using a ViewLux plate reader (PerkinElmer, Waltham, MA, USA) with a clear filter was used to measure the number of metabolically competent cells. To determine compound activity in the qHTS assay, the titration-response data for each sample was plotted and modeled by a four-parameter logistic fit yielding IC50 and efficacy (maximal response) values. Raw plate reads for each titration point were normalized relative to positive control ([…], 100% inhibition) and DMSO-only wells (basal, 0%). REFERENCES: Inglese J, Shamu CE and Guy RK, Reporting data from high throughput screening of small molecule libraries, Nature Chemical Biology, 2007, 3(8): 438-441. doi.org/10.1038/nchembio0807-438.
For `COc1ccccc1OCC(O)COC(N)=O` (stereo not given), the Potency result is “inactive”.
Under `CN1C(C(=O)Nc2ccccn2)=C(O)c2sccc2S1(=O)=O` stands “inactive”.
On to `C=C1[C@H](OC(=O)/C=C(\C)CC)C[C@@H](C(C)C)[C@@H]2[C@H]([C@@H](C)OC(C)=O)C(=O)C[C@@H]12`, for which the Potency result is “inactive”.
Turning to `O=C1Cc2cc(Cl)ccc2N1`, the Potency entry was “inactive”.
Take `CCCCC1C(=O)N(c2ccccc2)N(c2ccc(O)cc2)C1=O` (stereo not given): the Potency is 5.17 µM (active).
Under `Nc1nccn2c(C3CCC(C(=O)O)CC3)nc(-c3cc4cccc(Cl)c4[nH]3)c12` (stereo not given) stands 12.6 µM (active); under `CC(C)n1cnc2c(NCCCCCCNC(=O)OC(C)(C)C)nc(NCCO)nc21`, “inactive”; under `CC(=O)Nc1ccc(C(=O)O)cc1`, “inactive”.
Consider `Cc1cc(-c2ccc(CC(=O)Nc3ccc(-c4cccnc4)cc3)cc2)ccn1`, for which the Potency entry is “inactive”.
Turning to `CS(=O)(=O)N(Cc1ccco1)CC(O)Cn1c2ccccc2c2ccccc21` (stereo not given), the Potency entry is “inactive”.
With `COc1ccccc1N1CCN(CCN(C(=O)C2CCCCC2)c2ccccn2)CC1` the entry was “inactive”; with `O=C(O)c1ccccc1OP(=O)(O)O`, “inactive”.
`Cc1c(Cn2ccnc2)c2ccccc2n1CCC(=O)O`: the Potency entry is “inactive”.
In the case of `COc1cc(/C=C/C(N)=O)cc(OC)c1OC`, the Potency result is “inactive”.
In the case of `Cc1cc(C(C)Nc2ccccc2)c2nc(N3CCOCC3)cc(=O)n2c1` (stereo not given), the Potency entry was “inactive”.
On to `COC(=O)/C=C/C(=O)N(O)CCCCNCc1ccc(COC(=O)Nc2cccc3ccccc23)cc1`, for which the Potency result was “inactive”.
As for `O=C1NS(=O)(=O)c2ccccc21`, the Potency result is “inactive”.
`C1=C/COCc2cc(ccc2OCCN2CCCC2)Nc2nccc(n2)-c2cccc(c2)COC/1`: the Potency is 5.01 µM (active).
Consider `Cc1ccc(S(=O)(=O)Cc2nc(-c3ccc(C(=O)NCc4cccnc4)cc3)oc2C)cc1`, for which the Potency is 0.0501 µM (active).
As for `CCCCOC(=O)CCCCCCCCC(=O)OCCCC`, the Potency result is “inactive”.
Take `N#Cc1ccnc(Nc2cc(C3CCN(C4COC4)CC3)cc(N3CCC(F)(F)C3)n2)c1`: the Potency is 10 µM (active).
In the case of `COc1ccc(-c2cnc3c(-c4cccc5ncccc45)cnn3c2)cc1`, the Potency entry is “inactive”.
With `NCCO`, the Potency result was “inactive”.
Take `CCCCn1c(=O)n(Cc2ccccc2F)c(=O)c2[nH]c(Cc3ccc(NC(C)=O)cc3)nc21`: the Potency entry is “inactive”.
In the case of `CN(C)CCC(c1ccccc1)c1ccccn1` (stereo not given), the Potency entry is “inactive”.
With `CC(C)(C)c1nc2c3cc[nH]c(=O)c3c3cc(F)ccc3c2[nH]1`, the Potency result was “inactive”.
`CC(C(=O)O)c1ccc2c(c1)[nH]c1ccc(Cl)cc12` (stereo not given): the Potency entry was “inactive”.
`OC[C@H]1O[C@@H](O[C@@H]2[C@@H](CO)O[C@](O)(CO)[C@H]2O)[C@H](O)[C@@H](O)[C@H]1O`: the Potency result was “inactive”.
With `Nc1c2ccccc2nc2ccccc12` the figure was 7.31 µM (active); with `C[N+](C)(CCOc1ccccc1)Cc1cccs1`, “inactive”.
Regarding `Cc1cc(C)c(/C=C2\C(=O)Nc3ccccc32)[nH]1`, the Potency entry is “inactive”.
For `CC(O)CCCCn1c(=O)c2c(ncn2C)n(C)c1=O` (stereo not given), the Potency result is “inactive”.
Consider `Nc1ccc(O)cc1`, for which the Potency result is “inactive”.
On to `CN(C)CCCOc1ccc(-c2ccc3ncc4c(c3c2)n(C2CCOCC2)c(=O)n4C)cn1`, for which the Potency is 1.8 µM (active).
In the case of `CC(=O)Nc1cc(Oc2ccc3c(nc(Nc4ccc(F)cc4F)n3C)c2C)ccn1`, the Potency is 2.24 µM (active).
As to `CCOC(=O)C1=C(C)NC2=C(C(=O)CC(C)(C)C2)C1c1ccc(-c2ccccc2)cc1` (stereo not given), the Potency is 10 µM (active).
On to `COc1ccc2nc(SCc3ncc(C)c(OC)c3C)[nH]c2c1`, for which the Potency entry was “inactive”.
For the compound `COC1CCC(C(=O)c2ccc3nc4c(cc3c2)CCCO4)CC1` (stereo not given), the Potency result was “inactive”.
Consider `COc1cc(C(=O)NCc2ccc(OCCN(C)C)cc2)cc(OC)c1OC`, for which the Potency entry was “inactive”.
Take `O=C(NC1CCOCC1)c1ccc(-c2cc(-c3cn[nH]c3-c3ccccn3)ccn2)cc1`: the Potency entry is “inactive”.

The record behind these values is PubChem BioAssay (NCATS).
